Assay outcomes: PubChem, National Center for Advancing Translational Sciences (NCATS)
ERK EGF inh = EGF-driven ERK pathway inhibition; Potency, µM (series often up to 11.5 µM), for the others: at the highest dose activity change, negative = inhibition, actives largely listed as inhibitors; 130,000 compounds, 0.41% hits; HEK293-V1b, EGF-stimulated phospho-ERK AlphaScreen;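 also: potency is read from the fitted curve at half-maximal effect; plate controls were stimulated vehicle wells for no effect and unstimulated vehicle basal for full effect; nearly all actives have a fitted effect of over 55% in size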
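Concentration-response of compounds against EGF-driven ERK phosphorylation in V1b-expressing HEK293 cells; 30 min preincubation, 5 min EGF, AlphaScreen detection; Normalized to DMSO basal and 25 nM EGF.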
pERK EGF inh = confirmation of ERK pathway inhibitors under EGF stimulation. shares compounds with ERK EGF inh. HEK293 EGF-stimulated ERK phosphorylation, AlphaScreen. Potency, µM (series often up to 57.5 µM), for inactives: at the top dose activity change, negative = inhibition, most hits filed as inhibitors. 60 compounds, 60% hits. AID 1725
c-Raf inh = blocks human c-Raf kinase activity; shares compounds with ERK EGF inh; c-Raf kinase inhibition, homogeneous biochemical assay; activity change, negative = inhibition, % at 76.9 µM; 70 tested, under 10 active; AID 1728
Target sequence (P04049 whole entry, looked up): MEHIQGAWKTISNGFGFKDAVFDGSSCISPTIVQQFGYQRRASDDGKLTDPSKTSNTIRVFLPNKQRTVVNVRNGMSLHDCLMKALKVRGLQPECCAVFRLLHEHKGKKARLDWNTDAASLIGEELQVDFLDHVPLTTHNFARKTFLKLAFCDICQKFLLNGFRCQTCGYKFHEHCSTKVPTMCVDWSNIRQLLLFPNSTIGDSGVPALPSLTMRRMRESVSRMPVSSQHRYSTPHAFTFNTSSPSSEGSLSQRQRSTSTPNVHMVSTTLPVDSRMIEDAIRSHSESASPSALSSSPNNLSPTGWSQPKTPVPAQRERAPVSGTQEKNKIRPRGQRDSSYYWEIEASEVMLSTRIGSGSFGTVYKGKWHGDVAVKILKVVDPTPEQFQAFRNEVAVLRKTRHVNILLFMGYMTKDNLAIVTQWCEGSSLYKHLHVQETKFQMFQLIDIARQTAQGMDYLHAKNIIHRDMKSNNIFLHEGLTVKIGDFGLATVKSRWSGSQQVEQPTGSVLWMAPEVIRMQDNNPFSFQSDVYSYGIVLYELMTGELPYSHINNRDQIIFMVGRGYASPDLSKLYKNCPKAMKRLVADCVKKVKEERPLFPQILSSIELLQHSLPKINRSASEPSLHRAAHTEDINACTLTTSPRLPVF
MEK1 kinase inh = MEK1 (human) kinase inhibition. shares compounds with ERK EGF inh. homogeneous MEK kinase activity assay, ERK pathway. Potency, µM (series often up to 76.9 µM), for the others: at the highest dose activity change, negative = inhibition, actives largely listed as inhibitors. 70 tested, under 10 active
* marks the source's active call; other numbers are inactive results; [ ] = remark or other dose. Only a selection was taken, and hits are over-represented in it overall. Calls follow the shape of the dose curve; as a rule, active = well fitted curve in the direction sought with a large enough effect; inconclusive = small, poorly fitted or top-dose-only effect, or another doubt; inactive = no such curve, though single readings can be large; an effect the other way counts as inactive or inconclusive.

`CN(C)c1ccc(C(=O)c2ccc(O)cc2O)cc1` gave ERK EGF inh -1%.
`COC(=O)N[C@@H](CCc1ccccc1)[C@]1(C(=O)OC)CCCC1=O` gave ERK EGF inh -12%.
Screening CC(C)CCCC(C)C1CCC2C3CC=C4CC(O)CCC4(C)C3CCC12C (configuration not stated) returned ERK EGF inh 5%.
Screening CC(C)NC(=O)N1CCC2(CC1)CCN(C(=O)c1ccncc1)CC2 returned ERK EGF inh -1%.
C[C@H]1COc2c(N3CCN(C)CC3)c(F)cc3c(=O)c(C(=O)NCc4ccco4)cn1c23 was read as ERK EGF inh 2%.
C=CCOC(=O)N[C@@H](CCc1ccccc1)C(C(C)=O)C(C)=O was read as ERK EGF inh -1%.
`Cc1sc2ncnc(N[C@@H](Cc3c[nH]c4ccccc34)C(=O)O)c2c1C` gave ERK EGF inh 6%.
For N=C(N)S/C=C\C(=O)O the results were ERK EGF inh -2%.
C(=N\Nc1nc2ccccc2[nH]1)/c1ccccn1 was read as ERK EGF inh -5%.
Cc1nc2cc3sc(C)nc3cc2s1 was read as ERK EGF inh -4%.
For Nc1nnc(SCc2nc3scc(-c4ccccc4)c3c(=O)[nH]2)s1 the results were ERK EGF inh -9%[57.5 µM].
Screening O=C(N/N=C/c1ccc[nH]1)c1ccc(COc2cccc3cccnc23)cc1 returned ERK EGF inh 25µM*.
`Nc1ccccc1Sc1ccccc1[N+](=O)[O-]` gave ERK EGF inh 5%.
For Cn1cc(/C=C2\SC(=O)N(c3ccccc3)C2=O)c2ccccc21 the results were ERK EGF inh 13%.
Screening CC(C)[C@@H](CC(=O)N[C@@H]1CCNC[C@H]1C(=O)N[C@H](CC(=O)N[C@@H](CCC(=O)O)CC(=O)O)Cc1c[nH]c2ccccc12)NC(=O)C[C@H](Cc1c[nH]c2ccccc12)NC(=O)[C@@H]1CCCC[C@H]1N returned ERK EGF inh -5%.
Cc1ccc2c(c1)C(=O)c1c(C(=O)O)cccc1-2 was read as ERK EGF inh 3%.
For CN(C(=O)COC(=O)CNC(=O)c1ccccc1Cl)c1ccccc1 the results were ERK EGF inh -8%.
Screening Cc1sc2ncnc(Nc3ccccc3)c2c1C returned pERK EGF inh inconclusive, c-Raf inh -12 and MEK1 kinase inh -1%.
`c1ccc(Nc2ncnc3sc4c(c23)CCC4)cc1` gave pERK EGF inh 10µM*, c-Raf inh -32 and MEK1 kinase inh 18%.
`CS(=O)(=O)Nc1cccc(-c2ccc3ncnc(Nc4ccc(F)cc4)c3c2)c1` gave ERK EGF inh 1.1µM*, pERK EGF inh 1.4µM*, c-Raf inh -36 and MEK1 kinase inh 18%.
Screening Cc1ccc(Nc2c([N+](=O)[O-])c(=O)oc3ccccc23)cc1 returned ERK EGF inh 5%.
Screening CCOC(=O)C1=C(C)NC(C)=C(C(=O)OC)[C@@H]1c1cccc(Cl)c1Cl returned ERK EGF inh 10%[25.7 µM].
Cn1cccc1/C=N/N1CCN(c2ccccn2)CC1 was read as ERK EGF inh 30%.
`Clc1ccc(/C=N/N2CCN(Cc3ccccc3Cl)CC2)cc1` gave ERK EGF inh -4%.
Screening COCOc1ccc(OC)cc1C(=O)/C=C/c1ccc(OC)c(Br)c1 returned ERK EGF inh -11%.
For C=CCN1C(=O)/C(=C\c2cc(Br)c(OCc3ccccn3)c(OC)c2)SC1=S the results were ERK EGF inh 0%.
For Cc1cc(N=Nc2ccc(Cl)cc2)cc(CN2CCCC2)c1O the results were ERK EGF inh 32µM*.
Screening c1cc2c(cc1C1CCCCC1)c1c3n2CCN[C@H]3CCC1 returned ERK EGF inh 8%.
`COc1ccc(N=C2C(=Nc3ccc(OC)cc3)N(c3ccc(OC)cc3)C(=S)N2C(=O)c2ccc(OC)cc2)cc1` gave ERK EGF inh inconclusive, pERK EGF inh 5.6µM*, c-Raf inh -7 and MEK1 kinase inh -18%.
OC(c1cc(C(F)(F)F)nc2c(Cl)cc(Cl)cc12)C1CCCCN1 (configuration not stated) was read as ERK EGF inh 0%[57.5 µM].
c1cnc2c(-c3nccc4c3[nH]c3ccccc34)cccc2c1 was read as ERK EGF inh -7%.
`NC(=S)c1ccc[n+]([C@@H]2O[C@@H](COP(=O)([O-])OP(=O)(O)OC[C@H]3O[C@@H](n4cnc5c(N)ncnc54)[C@H](OP(=O)(O)O)[C@H]3O)C(O)C2O)c1` (some centres not stated) gave ERK EGF inh -3%.
Screening CN(C)c1ccc(-c2nc(NCc3cccnc3)c3ccccc3n2)cc1 returned ERK EGF inh 20%.
COCCn1c(=O)c(-c2cccc(C#N)c2)nc2cnc(N3CCNCC3)nc21 was read as ERK EGF inh -12%.
Screening O=C(NC[C@@H]1CCCCN1)c1cc(OCC(F)(F)F)ccc1OCC(F)(F)F returned ERK EGF inh -6%[25.7 µM].
Screening Cc1ccc(Nc2ncnc3c2cnn3C)cc1 returned ERK EGF inh -3%.
`CC(C)[C@@H](CC(=O)N[C@@H]1CCNC[C@H]1C(=O)N[C@H](CC(=O)N[C@@H](CCC(=O)O)CC(=O)O)Cc1ccccc1)NC(=O)C[C@H](Cc1c[nH]c2ccccc12)NC(=O)[C@@H]1CNCC[C@H]1N` gave ERK EGF inh -6%.
Screening COC(=O)C1=C(C)[C@H](O)[C@@H](C)[C@](C)(c2cc(OC)c(C)c(OC)c2COc2ccccc2)O1 returned ERK EGF inh 0%.
Cc1ccccc1NS(=O)(=O)c1ccc(Cl)cc1 was read as ERK EGF inh 6%.
For CC1=NN(c2ccccc2)C(=O)/C1=C/c1cccs1 the results were ERK EGF inh 5%.
Screening C=CC[C@](C)(Nc1ccc(OC)cc1)C(=O)OCC returned ERK EGF inh 5%.
CC(C)=CCn1cnc2c1c(=O)n(C)c(=O)n2C was read as ERK EGF inh -26%.
`CCN(CC)c1ccc(/C=N/N2C(=O)c3ccccc3C2=O)c(O)c1` gave ERK EGF inh 15%.
CC(=C1C(=O)c2ccccc2C1=O)N1CCN(c2ccc(F)cc2)CC1 was read as ERK EGF inh 0%[57.5 µM].
CCCCC[C@H](O)/C=C/[C@@H]1[C@H](C/C=C\CCCC(=O)O)[C@@H](O)C[C@H]1O was read as ERK EGF inh 9%.
`COc1cc(OC)c2ccc(=O)oc2c1C(CCN1CCCC(C)C1)c1ccc(N(C)C)cc1` (configuration not stated) gave ERK EGF inh -20%[57.5 µM].
`N/C(Cc1ccccc1Sc1ccccc1)=N\O` gave ERK EGF inh 6%.
Screening Fc1ccc(Nc2ncnc3sc4c(c23)CCC4)cc1F returned ERK EGF inh 2.5µM*, pERK EGF inh 8.9µM*, c-Raf inh inconclusive and MEK1 kinase inh inconclusive.
For COCCCCCCCCCCCC(=O)O the results were ERK EGF inh -5%.
